Reference: the supplement of paper PMC10127200
Counter-ions that a name gives are not always drawn.

What follows are molecules tested on 786-O (assay: Euclidean distance of Cell Painting phenotypic profile (signed KS, 77 features) to DMSO centroid (dimensionless distance); 5 or 10 uM (library dependent); higher = stronger phenotypic change vs DMSO (phenoactivity)). Conditions: 48 h.
In short: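 At 10 or 5 uM, as set by the library, and 0.1% DMSO final, compounds were applied for 48 h to five cancer lines and one healthy fibroblast line. Stained cells were imaged confocally at 20X in 9 fields per well, and Harmony extracted 77 features scored as signed Kolmogorov-Smirnov statistics against vehicle wells on the same plate. Profiles underwent plate-position correction, correlation weighting and replicate averaging at the top dose. Phenoactivity is the Euclidean distance from each such profile to the median vehicle profile.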

Point of comparison: `C/C(=N\NC(=S)N1CCC1)c1ccccn1`, Euclidean distance 3.65. Against it:
- O=C1c2cccc(O)c2C(=O)c2c(O)cccc21 [Danthron] — lower, 1.02
- Cc1c(-c2cnccn2)ssc1=S [Oltipraz] — lower, 1.13
- CO[C@H]1/C=C/O[C@@]2(C)Oc3c(C)c(O)c4c(O)c(c(/C=N/N5CCN(C)CC5)c(O)c4c3C2=O)NC(=O)/C(C)=C\C=C\[C@H](C)[C@H](O)[C@@H](C)[C@@H](O)[C@@H](C)[C@H](OC(C)=O)[C@@H]1C [Rifampin] — lower, 1.56
- Cc1nnc(SCC2=C(C(=O)O)N3C(=O)[C@@H](NC(=O)Cn4cc(Cl)c(=O)c(Cl)c4)[C@H]3SC2)s1 [Cefazedone] — lower, 1.36
- CC(=O)OCC[N+](C)(C)C [Acetylcholine iodide] — lower, 0.893
- CCCC(=O)Nc1cccc(NC(=O)c2ccccc2Br)c1 — lower, 1.43
- Nc1ncn([C@@H]2O[C@H](CO)[C@@H](O)[C@H]2O)c(=O)n1 [Azacitidine] — lower, 1.87
- O=C(/C=C/C#Cc1cccc(NS(=O)(=O)c2ccccc2)c1)NO [Oxamflatin] — lower, 3.39
- CNCCc1ccccn1 [Betahistine mesylate] — lower, 0.848
- COc1ccc2cc([C@H](C)C(=O)O)ccc2c1 [Naproxen] — lower, 0.797
- OCC(O)CN1CCN(c2ccccc2)CC1 (centres undefined) [Dropropizine] — lower, 1.11
- C=CC(=O)Nc1cccc(Nc2nc(Nc3ccc(N4CCN(C(C)=O)CC4)cc3OC)ncc2C(F)(F)F)c1 — lower, 1.04
- C/C(=C\c1ccc(C(=O)O)cc1)c1ccc2c(c1)C(C)(C)CCC2(C)C [TTNPB (Arotinoid Acid)] — lower, 0.687
